Laboratory results published in PubChem BioAssay.
Several values for one entry are separate records, joined by “and”; a condition that tells them apart may be missing. Equal entries are not always repeated. More than one record can exist for a structure, and the calls need not agree. Activity calls are given as the source filed them. Unless noted, no rule for the calls is given here.

Columns and labels:
[1] = compounds altering circadian rhythm period length – cell-based, LOPAC library, luminescence reporter (AID 2774); details: circadian reporter cells, at 7 µM, actives lie on both sides;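 also: values are relative to mean of DMSO wells on each plate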
[2] = system: Hepatitis C virus NS3 helicase; experiment: blockers of NS3h binding to ssDNA – biochemical, fluorescence polarization, LOPAC1280 library, primary screen (AID 687035; in the data active = inhibition above about 37%); details: Purified HCV NS3 helicase, Cy5-dT15 ssDNA binding fluorescence polarization; stronger effect = higher value; concentration not given here
[3] = compounds altering Cy5-DNA-NS3h complex signal – biochemical, LOPAC1280, artefact control for HCV NS3 helicase inhibitor project (AID 687037); details: Cy5-DNA-NS3h complex fluorescence interference counterscreen
[4] = system: Aerobactin synthetase IucA (Klebsiella pneumoniae); experiment: inhibition of K. pneumoniae IucA enzyme – biochemical, Tocris library, absorbance (AID 1345561); details: purified IucA enzyme assay, absorbance (OD) read-out; stronger effect = lower value;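 tested at 8 µM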;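 also: 100% = enzyme without compound and 0% = no enzyme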
[5] = viability loss with induced miR-34 in A549 – imaging, A549 dox-inducible miR-34, nuclei and caspase counts, primary screen (AID 1347080;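 active = compounds whose cell count with miR-34 switched on is under 0.7 times the count with it off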); details: A549 miR-34 inducible, Hoechst nuclei count, 48 h
[6] = blockers of cellular phospholipid synthesis – cell-based, LOPAC library, screen 4, primary screen (AID 1347384); details: animal cells, phospholipid biosynthesis inhibition screen; at 10 µM
[7] = galactose survival enhancers in mitochondrial complex I cybrids – cell-based, galactose medium, ATP luminescence, primary screen (AID 1645843;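 active = z-score of at least 1.8 in each of two replicates, scored against plate mean and spread of sample wells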;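 also: positive z means more ATP and so rescue of galactose-driven cybrid death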); details: complex I mutant cybrid cells, 72 h, stronger effect = higher value
[8] = stronger effect = lower value, cell number ratio, induced over uninduced
[9] = measured here: relative caspase fold change +Dox/-Dox
[10] = measured here: total cells with miR-34 induction, stronger effect = lower value
[11] = measured here: total cells without miR-34 induction

Structure (SMILES) | period change [1] | inhibition [2] | fluorescence ratio (interference) [3] | remaining activity [4] | fold change [5, 8] | fold change [5, 9] | cell count [5, 10] | cell count [5, 11] | outcome [6] | z-score [7]
CC[C@H](NC(=O)c1c(C)c(-c2ccccc2)nc2ccccc12)c1ccccc1 | 0.09 h (inactive) | 1% (inactive) | 1 (inactive) | 110% (inactive) | 1.28 (inactive) and 0.912 (inactive) | 1.6 and 0.801 | 6890 and 7500 | 5390 and 8230 | inactive | 1.77 (inactive) and 1.96 (inactive)
Clc1ccc(N2CCN(Cc3c[nH]c4ncccc34)CC2)cc1 | 0.105 h (inactive) | 12% (inactive) | 1 (inactive) | 95.2% (inactive) | 1.07 (inactive) and 0.896 (inactive) | 0.721 and 0.794 | 9090 and 6380 | 8470 and 7120 | inactive | -0.965 (inactive) and -1.05 (inactive)
CCN(CC)CCOC(=O)c1cc(Cl)c(N)cc1OC | -0.055 h (inactive) | -6% (inactive) | 1 (inactive) | 95% (inactive) | 0.965 (inactive) and 0.955 (inactive) | 1.47 and 1.03 | 10500 and 9010 | 10800 and 9430 | inactive | 0.75 (inactive) and 0.1 (inactive)
COc1ccc(NC(=O)c2ccc(-c3ccc(-c4noc(C)n4)cc3C)cc2)cc1N1CCN(C)CC1 | 0.065 h (inactive) | -3% (inactive) | 0.9 (inactive) | 119% (inactive) | 0.954 (inactive) and 1.08 (inactive) | 0.805 and 0.587 | 510 and 1390 | 535 and 1290 | inactive | -1.29 (inactive) and -0.715 (inactive)
CC#CCOC(=O)c1c(C)nc2sc3c(c2c1N)CCC(O)C3 (stereo not given) | -0.09 h (inactive) | -3% (inactive) | 1 (inactive) | 102% (inactive) | 0.861 (inactive) and 0.824 (inactive) | 0.901 and 1 | 7740 and 5720 | 8990 and 6940 | inactive | -1.22 (inactive) and -0.71 (inactive)
COC(=O)[C@H](NC(=O)c1cc(-c2ccccc2)nc2ccccc12)c1ccccc1 | -0.11 h (inactive) | -1% (inactive) | 1 (inactive) | 100% (inactive) | 1 (inactive) and 0.927 (inactive) | 0.906 and 0.535 | 9010 and 8560 | 8980 and 9240 | inactive | 0.22 (inactive) and -0.03 (inactive)
CC(=O)NNC(=O)N1Cc2ccccc2Oc2ccc(Cl)cc21 | -0.025 h (inactive) | -1% (inactive) | 1 (inactive) | 100% (inactive) | 0.965 (inactive) and 0.956 (inactive) | 0.954 and 0.9 | 10200 and 8650 | 10600 and 9060 | inactive | 1.17 (inactive) and 0.635 (inactive)
CNC(=O)c1cc2c(cn1)[nH]c1ccccc12 | -0.24 h (inactive) | 0% (inactive) | 1 (inactive) | 99.6% (inactive) | 0.95 (inactive) and 0.891 (inactive) | 1.84 and 0.981 | 8950 and 7610 | 9420 and 8540 | inactive | 2.76 (active) and 1.85 (inactive)
CN=c1nc(-c2ccccc2)n(-c2ccccc2)s1 | -0.055 h (inactive) | 8% (inactive) | 1 (inactive) | 118% (inactive) | 0.91 (inactive) and 0.922 (inactive) | 1.06 and 0.764 | 3550 and 4090 | 3900 and 4440 | inactive | -1.38 (inactive) and -0.73 (inactive)
c1ccc2nc(C3=NCCN3)ccc2c1 | 0.1 h (inactive) | 0% (inactive) | 1 (inactive) | 101% (inactive) | 1.03 (inactive) and 0.931 (inactive) | 1.73 and 0.739 | 9970 and 8800 | 9720 and 9460 | inactive | 0.695 (inactive) and 0.09 (inactive)
C=CCN1CCc2cc(O)c(O)cc2C(c2ccccc2)C1 (stereo not given) | 0.045 h (inactive) | -4% (inactive) | 0.9 (inactive) | 113% (inactive) | 0.956 (inactive) and 0.974 (inactive) | 1.26 and 0.531 | 10300 and 8820 | 10700 and 9060 | inactive | -1.29 (inactive) and -0.785 (inactive)
O=c1[nH]c2cc([N+](=O)[O-])c([N+](=O)[O-])cc2[nH]c1=O | 0.075 h (inactive) | -4% (inactive) | 1 (inactive) | 109% (inactive) | 0.955 (inactive) and 0.937 (inactive) | 1 and 0.778 | 9840 and 7960 | 10300 and 8490 | inactive | -0.11 (inactive) and 0.22 (inactive)
NC(N)=NC(N)=Nc1cccc(Cl)c1 | 0.15 h (inactive) | -4% (inactive) | 1 (inactive) | 77.4% (inactive) | 0.947 (inactive) and 0.85 (inactive) | 1.12 and 1.01 | 10300 and 7530 | 10900 and 8860 | inactive | -0.165 (inactive) and -0.935 (inactive)
O=C1NC(c2cccc([N+](=O)[O-])c2)=CCN1c1ccccc1O | -0.125 h (inactive) | -4% (inactive) | 1 (inactive) | 111% (inactive) | 0.967 (inactive) and 1.03 (inactive) and 0.928 (inactive) | 1.12 and 1.35 and 0.882 | 10200 and 5990 and 8100 | 10600 and 5810 and 8730 | inactive | -0.245 (inactive) and 1.08 (inactive)
C[C@@H](CN1CCC(Cc2ccccc2)CC1)[C@@H](O)c1ccc(O)cc1 | 0.12 h (inactive) | -3% (inactive) | 1 (inactive) | 113% (inactive) | 0.971 (inactive) and 0.906 (inactive) | 0.907 and 0.699 | 9590 and 8970 | 9880 and 9910 | inactive | -1.21 (inactive) and -0.605 (inactive)
COC1(C2=NCCN2)COc2ccccc2O1 (stereo not given) | 0.04 h (inactive) | -3% (inactive) | 0.9 (inactive) | 126% (inactive) | 0.986 (inactive) and 0.983 (inactive) | 1.8 and 0.411 | 10100 | 10300 and 10200 | inactive | -0.135 (inactive) and -0.24 (inactive)
